# Experimental data reported in PubChem BioAssay (EPA / NIEHS).
# More than one record can exist for a structure, and the calls need not agree. The source made the active and inactive calls. How the source made its calls: active means hit-call score of the fitted dose curve at least 0.9, where 1 is the maximum; inactive means score below 0.9.
# Test: APR_HepG2_MicrotubuleCSK_1hr: Apredica 1-hour HepG2 Assay for Microtubule CSK Stabilty (AID 2282669)
# Details: HepG2 microtubule cytoskeleton imaging, actives raise or lower the signal
# Procedure, shortened: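 HepG2 cells exposed 1 h to 0.39–200 uM compound (0.5% DMSO, duplicates), then formaldehyde-fixed, permeabilized and immunostained for alpha-tubulin with Hoechst nuclei. Imaged by ArrayScan high-content analysis; bidirectional fit versus DMSO.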
row,Structure (SMILES),outcome
1,COP(N)(=O)SC (configuration not stated),inactive
2,CC1COC(Cn2cncn2)(c2ccc(Oc3ccc(Cl)cc3)cc2Cl)O1 (configuration not stated),inactive
3,CCNc1nc(Cl)nc(NC(C)C)n1,inactive
4,CCCCNC(=O)OCC#CI,inactive
5,CCCC1COC(Cn2cncn2)(c2ccc(Cl)cc2Cl)O1 (configuration not stated),inactive
6,CCCN(CCC)c1c([N+](=O)[O-])cc(S(N)(=O)=O)cc1[N+](=O)[O-],inactive
7,COP(=S)(OC)Oc1nc(Cl)c(Cl)cc1Cl,inactive
8,Cc1ccc(-c2c(Cl)nc(C#N)n2S(=O)(=O)N(C)C)cc1,inactive
9,O=C(O)COc1nc(Cl)c(Cl)cc1Cl,inactive
10,COc1nc(C)nc(NC(=O)NS(=O)(=O)c2ccccc2CCC(F)(F)F)n1,inactive
11,Fc1ccc(Oc2ccnc3cc(Cl)cc(Cl)c23)cc1,inactive
12,COc1nc(C)nc(NC(=O)NS(=O)(=O)c2ccccc2Cl)n1,inactive
13,CC(C)C1(C)N=C(c2nc3ccccc3cc2C(=O)O)NC1=O (configuration not stated),inactive
14,OC(c1ccc(Cl)cc1)(c1cncnc1)c1ccccc1Cl (configuration not stated),inactive
15,C=CC1(C)OC(=O)N(c2cc(Cl)cc(Cl)c2)C1=O (configuration not stated),inactive
16,Oc1ccccc1-c1ccccc1,inactive
17,COC(=O)c1ccccc1C(=O)OC,inactive
18,CCc1nn(C)c(C(=O)NCc2ccc(C(C)(C)C)cc2)c1Cl,inactive
19,C=CCC1=C(C)[C@@H](OC(=O)[C@@H]2[C@@H](C=C(C)C)C2(C)C)CC1=O,inactive
20,COC(=O)C(C)Oc1ccc(Oc2ccc(Cl)cc2Cl)cc1 (configuration not stated),inactive
21,C#CCOS(=O)OC1CCCCC1Oc1ccc(C(C)(C)C)cc1 (configuration not stated),inactive
22,CS/C(C)=N/OC(=O)N(C)SN(C)C(=O)O/N=C(\C)SC,inactive
23,CCOP(=S)(OCC)SCn1c(=O)oc2cc(Cl)ccc21,inactive
24,CON(C)C(=O)Nc1ccc(Cl)c(Cl)c1,inactive
25,CCCCNC(=O)n1c(NC(=O)OC)nc2ccccc21,inactive
26,CCON=C(CC)C1=C(O)CC(c2c(C)cc(C)cc2C)CC1=O (configuration not stated),inactive
27,COc1cnc(OC)n2nc(NS(=O)(=O)c3c(OCC(F)F)cccc3C(F)(F)F)nc12,inactive

# Test: APR_HepG2_p53Act_1hr: Apredica 1-hour HepG2 Assay for p53 Activation (AID 2282671)
# Details: high-content imaging, actives raise or lower the signal
# Procedure, shortened: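 HepG2 cells treated 1 h with compound at 0.39–200 uM (10 concentrations, duplicate) in 0.5% DMSO. Formaldehyde-fixed, permeabilised cells immunostained for p53 with Hoechst 33342; high-content imaging, bidirectional fit versus DMSO.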
row,Structure (SMILES),outcome
1,COc1nc(C)nc(NC(=O)NS(=O)(=O)c2ccccc2CCC(F)(F)F)n1,inactive
2,COc1nc(C)nc(NC(=O)NS(=O)(=O)c2ccccc2Cl)n1,inactive
3,CS/C(C)=N/OC(=O)N(C)SN(C)C(=O)O/N=C(\C)SC,inactive
4,CCOP(=S)(OCC)SCn1c(=O)oc2cc(Cl)ccc21,inactive
5,CON(C)C(=O)Nc1ccc(Cl)c(Cl)c1,inactive

# Test: APR_HepG2_MitoticArrest_1hr: Apredica 1-hour HepG2 Assay for Mitotic Arrest (AID 2282672)
# Details: high-content imaging, actives raise or lower the signal
# Procedure, shortened: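 HepG2 cells exposed 1 hr to compounds at 0.39–200 uM (0.5% v/v DMSO final), then fixed in 3.7% formaldehyde and immunostained for phospho-histone H3 with Hoechst 33342. Mitotic arrest scored by automated fluorescence imaging, fitted bidirectionally versus DMSO.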
Structure (SMILES),outcome,AC50
COP(N)(=O)SC (configuration not stated),inactive,
CC1COC(Cn2cncn2)(c2ccc(Oc3ccc(Cl)cc3)cc2Cl)O1 (configuration not stated),inactive,
CCNc1nc(Cl)nc(NC(C)C)n1,inactive,
CCCCNC(=O)OCC#CI,inactive,28.8 µM (active)
CCCC1COC(Cn2cncn2)(c2ccc(Cl)cc2Cl)O1 (configuration not stated),inactive,
CCCN(CCC)c1c([N+](=O)[O-])cc(S(N)(=O)=O)cc1[N+](=O)[O-],inactive,
COP(=S)(OC)Oc1nc(Cl)c(Cl)cc1Cl,inactive,
Cc1ccc(-c2c(Cl)nc(C#N)n2S(=O)(=O)N(C)C)cc1,inactive,
O=C(O)COc1nc(Cl)c(Cl)cc1Cl,inactive,
COc1nc(C)nc(NC(=O)NS(=O)(=O)c2ccccc2CCC(F)(F)F)n1,inactive,
Fc1ccc(Oc2ccnc3cc(Cl)cc(Cl)c23)cc1,inactive,
COc1nc(C)nc(NC(=O)NS(=O)(=O)c2ccccc2Cl)n1,inactive,
CC(C)C1(C)N=C(c2nc3ccccc3cc2C(=O)O)NC1=O (configuration not stated),inactive,
OC(c1ccc(Cl)cc1)(c1cncnc1)c1ccccc1Cl (configuration not stated),inactive,
C=CC1(C)OC(=O)N(c2cc(Cl)cc(Cl)c2)C1=O (configuration not stated),inactive,
Oc1ccccc1-c1ccccc1,inactive,
COC(=O)c1ccccc1C(=O)OC,inactive,
CCc1nn(C)c(C(=O)NCc2ccc(C(C)(C)C)cc2)c1Cl,inactive,
C=CCC1=C(C)[C@@H](OC(=O)[C@@H]2[C@@H](C=C(C)C)C2(C)C)CC1=O,inactive,
COC(=O)C(C)Oc1ccc(Oc2ccc(Cl)cc2Cl)cc1 (configuration not stated),inactive,
C#CCOS(=O)OC1CCCCC1Oc1ccc(C(C)(C)C)cc1 (configuration not stated),inactive,
CS/C(C)=N/OC(=O)N(C)SN(C)C(=O)O/N=C(\C)SC,,29.7 µM (active)
CCOP(=S)(OCC)SCn1c(=O)oc2cc(Cl)ccc21,inactive,
CON(C)C(=O)Nc1ccc(Cl)c(Cl)c1,inactive,
CCCCNC(=O)n1c(NC(=O)OC)nc2ccccc21,inactive,
CCON=C(CC)C1=C(O)CC(c2c(C)cc(C)cc2C)CC1=O (configuration not stated),inactive,
COc1cnc(OC)n2nc(NS(=O)(=O)c3c(OCC(F)F)cccc3C(F)(F)F)nc12,inactive,

# Test: APR_HepG2_P-H2AX_1hr: Apredica 1-hour HepG2 Assay for H2AX Phosphorylation (AID 2282673)
# Details: high-content imaging, actives raise or lower the signal
# Procedure, shortened: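 HepG2 dosed 1 hr at 0.39-200 uM (0.5% DMSO final), duplicate. Fixed in 3.7% formaldehyde, Triton permeabilized, immunostained for phospho-histone H2A.x (1:200) with Hoechst 33342; ArrayScan 20x imaging, bidirectional fit vs DMSO.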
row,Structure (SMILES),outcome
1,COP(=S)(OC)Oc1nc(Cl)c(Cl)cc1Cl,inactive
2,Cc1ccc(-c2c(Cl)nc(C#N)n2S(=O)(=O)N(C)C)cc1,inactive
3,Fc1ccc(Oc2ccnc3cc(Cl)cc(Cl)c23)cc1,inactive
4,CC(C)C1(C)N=C(c2nc3ccccc3cc2C(=O)O)NC1=O (configuration not stated),inactive
5,OC(c1ccc(Cl)cc1)(c1cncnc1)c1ccccc1Cl (configuration not stated),inactive
6,CCOP(=S)(OCC)SCn1c(=O)oc2cc(Cl)ccc21,inactive
7,CCON=C(CC)C1=C(O)CC(c2c(C)cc(C)cc2C)CC1=O (configuration not stated),inactive
